Results filed as inconclusive are left out. A call without a number means that no potency is given here. Values without a mark were called inactive. Activity calls are given as the source filed them. The call rests on the fitted dose curve; in most records, active means well fitted curve in the direction sought with a large enough effect; inconclusive means small, poorly fitted or top-dose-only effect, or another doubt; inactive means no such curve, though single readings can be large; an effect the other way counts as inactive or inconclusive.

Data on 41 molecules can be found in PubChem BioAssay (NCATS).

Assay [1] addresses Aldehyde dehydrogenase, mitochondrial (Homo sapiens) (UniProt P05091). Briefly: qHTS for Inhibitors of the Aldehyde Dehydrogenase Family (ALDH2) Primary screen (AID 2061308; further: nearly all actives have a fitted effect of over 55% in size). (In qHTS, concentration-response curves come from the screen itself.)
The target of assay [2] is Retinaldehyde dehydrogenase 3 (Homo sapiens) (UniProt P47895). Nature of the assay: qHTS for Inhibitors of the Aldehyde Dehydrogenase Family (ALDH1A3) Primary screen (AID 2061315).

Turning to `Nc1ccc(C(=O)Nc2ccc(-c3nc4ccccc4[nH]3)cc2)cc1Cl`, the Potency result in assay [1] and in assay [2] was “inactive” throughout.
As to `COc1ccc(C(CC(=O)N2CC(C)CC(C)C2)c2c(O)cc(OC)cc2OC)cc1` (configuration not stated), the Potency result in assay [1] and in assay [2] was “inactive” in each case.
Take `O=[S+]([O-])(c1c(F)cccc1F)N1CCN([S+](=O)([O-])c2cccc3nonc23)CC1`: the Potency entry in assay [1] and in assay [2] was “inactive” each time.
With `Cc1cc(Nc2ncc3cc(-c4c(Cl)cccc4Cl)c(=O)n(C)c3n2)ccc1F`, the Potency result in assay [1] and in assay [2] was “inactive” throughout.
With `CCC(=O)NC(c1ccco1)c1cc(Cl)c2cccnc2c1O` (configuration not stated), the Potency result in assay [1] and in assay [2] was “inactive” each time.
In the case of `Cc1ccc(-c2ccc(=O)n(C(C)C)n2)cc1`, the Potency result in assay [1] and in assay [2] was “inactive” throughout.
As for `O=C(NC1CCCc2c1cnn2-c1ccc(F)cc1F)c1cnon1` (configuration not stated), the Potency entry in assay [1] and in assay [2] was “inactive” each time.
With `CCOC(=O)c1[nH]c2c(c1C)C(=O)CCC2`, the Potency entry in assay [1] and in assay [2] was “inactive” in each case.
As for `COc1c(Cl)cccc1NC(=O)c1c(NC(=O)Cc2ccccc2)sc2c1CCCC2`, the Potency entry in assay [1] and in assay [2] was “inactive” each time.
As to `Cc1cc(NS(=O)(=O)c2ccc(NC(=O)Cc3ccc(Cl)c(Cl)c3)cc2)on1`, the Potency result in assay [1] and in assay [2] was “inactive” throughout.
As to `O=C1c2ccccc2C(=O)N1c1noc2ccccc12`, the Potency result in assay [1] and in assay [2] was “inactive” throughout.
Turning to `Cc1ccc(C(=O)Nc2nnc(-c3ccco3)o2)cc1`, the Potency entry in assay [1] and in assay [2] was “inactive” in each case.
For `Cc1cc(NS(=O)(=O)c2cc3c(cc2F)NC(=O)CC3)ccc1Cl`, the Potency entry in assay [1] and in assay [2] was “inactive” each time.
With `Cc1ccc(-c2cc(C(=O)Nc3ccncc3)c3ccccc3n2)cc1C`, the Potency result in assay [1] and in assay [2] was “inactive” in each case.
On to `O=C(Nc1nc(-c2ccccc2)cs1)c1ccncc1NS(=O)(=O)c1cccc2cccnc12`, for which the Potency entry in assay [1] and in assay [2] was “inactive” throughout.
On to `Cc1cc(N[S+](=O)([O-])c2ccc(NC(=O)Cc3ccc(C(F)(F)F)c(F)c3)cc2)no1`, for which the Potency entry in assay [1] and in assay [2] was “inactive” in each case.
Regarding `CC1=C(C(=O)NC2CCCCC2)C(c2ccccc2Br)N=C(Nc2nc3ccccc3o2)N1` (configuration not stated), the Potency result in assay [1] and in assay [2] was “inactive” in each case.
As for `O=C(Nc1nc(-c2ccccc2)cs1)c1ccccc1`, the Potency result in assay [1] and in assay [2] was “inactive” in each case.
On to `Nc1ccccc1OCCn1c(CCNC(=O)C2CCCCC2)nc2ccccc21`, for which the Potency result in assay [1] and in assay [2] was “inactive” each time.
Regarding `C=C1[C@H]2CC[C@H](C(=O)O)[C@@]23CC[C@H](C3)C1(C)C`, the Potency entry in assay [1] and in assay [2] was “inactive” each time.
For the molecule `Cc1cc(-c2ccccc2)n2ncc(C(=O)Nc3ccc(Cl)c(Cl)c3)c2n1`, the Potency entry in assay [1] and in assay [2] was “inactive” throughout.
As for `Cc1cc2c(s1)c1cnn(Cc3c(Cl)cccc3Br)c(=O)c1n2C`, the Potency entry in assay [1] and in assay [2] was “inactive” each time.
Turning to `Nc1cccc(S(=O)(=O)N2CCN(S(=O)(=O)c3c(F)cccc3F)CC2)c1`, the Potency result in assay [1] and in assay [2] was “inactive” each time.
For the molecule `O=C(Nc1ccc(-n2ccnc2)c(F)c1)Nc1nnc(-c2ccncc2)s1`, the Potency entry in assay [1] and in assay [2] was “inactive” throughout.
Regarding `Cc1ccc(-c2cc(C(=O)NC3CCCCC3)c3ccccc3n2)cc1C`, the Potency entry in assay [1] and in assay [2] was “inactive” each time.
Consider `O=S(=O)(NCCCCNS(=O)(=O)c1c(F)cccc1F)c1ccc2c(c1)OCCO2`, for which the Potency entry in assay [1] and in assay [2] was “inactive” throughout.
`Cc1ccc(-c2cc(C(=O)NCc3ccccc3)c3ccccc3n2)cc1C`: the Potency entry in assay [1] and in assay [2] was “inactive” in each case.
For the molecule `COc1ccc(C2NC(=O)c3ccccc3N2)cc1COc1c(C)cc(NC(C)=O)cc1C` (configuration not stated), the Potency result in assay [1] and in assay [2] was “inactive” in each case.
For the molecule `Cc1cc2c(s1)c1cnn(Cc3ccc(Br)cc3)c(=O)c1n2C`, the Potency result in assay [1] and in assay [2] was “inactive” each time.
On to `O=C(c1ccc[nH]1)c1cc(Cl)ccc1NC(=O)[C@@H]1CCCN1`, for which the Potency result in assay [1] and in assay [2] was “inactive” each time.
As for `O=S(=O)(c1ccccc1)N1CCN(S(=O)(=O)c2ccc3c(c2)OCCO3)CC1`, the Potency result in assay [1] and in assay [2] was “inactive” in each case.
Consider `O=C1CCc2cc(S(=O)(=O)Nc3ccc(Cl)c(Cl)c3)c(F)cc2N1`, for which the Potency result in assay [1] and in assay [2] was “inactive” throughout.
As to `Cc1cc(N[S+](=O)([O-])c2ccc(NC(=O)Cc3ccccc3Cl)cc2)no1`, the Potency result in assay [1] and in assay [2] was “inactive” throughout.
As to `N#Cc1nc(Nc2cccc3ccccc23)nc(NC2CCCC2)n1`, the Potency result in assay [1] and in assay [2] was “inactive” each time.
Consider `Cc1nc(-c2ccccc2)oc1-c1ccc2ncnc(NCCc3cnc[nH]3)c2c1`, for which the Potency entry in assay [1] and in assay [2] was “inactive” throughout.
Regarding `Cc1cc(C)nc(NC(=S)N2CCN(c3cccc(C(F)(F)F)n3)CC2)c1`, the Potency result in assay [1] and in assay [2] was “inactive” throughout.
Take `Cc1cccc(CNc2ccnc(-c3ccccc3C(F)(F)F)n2)c1`: the Potency entry in assay [1] and in assay [2] was “inactive” each time.
As to `Brc1cnc2nc(SCc3cccnc3)[nH]c2c1`, the Potency result in assay [1] and in assay [2] was “inactive” in each case.
Take `Cc1ccc(OCCn2c(CCNC(=O)c3cccc(NC(=O)OC(C)(C)C)c3)nc3ccccc32)cc1`: the Potency result in assay [1] and in assay [2] was “inactive” each time.
`Cc1ccc(Cn2ncc3c4sc(C)cc4n(C)c3c2=O)c(C)c1`: the Potency entry in assay [1] and in assay [2] was “inactive” in each case.
Regarding `O=C(CNC(=O)c1ccc(Cl)c(C(F)(F)F)c1)OC(C(=O)Nc1cc(C(F)(F)F)ccc1Cl)c1ccccc1` (configuration not stated), the Potency entry in assay [1] and in assay [2] was “inactive” throughout.
